In the supplement of paper PMC11172423:

The molecules below were run on Madurella mycetomatis MM55 (assay: growth relative to untreated control; higher = less inhibition, active = 20 or less). Details: 25 µM.
Protocol: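 Hyphal fragments of M. mycetomatis MM55 or F. senegalensis CBS197.79 in RPMI 1640/MOPS were exposed to each MMV COVID Box or Global Health Priority Box compound at 100 or 25 µM for 7 days at 37 °C. Viability was read with MTS (490 nm, M. mycetomatis) or resazurin (600 nm, F. senegalensis), background-corrected with a medium-only control and expressed as % growth relative to the untreated growth control. Inhibition of more than 80% was taken as growth inhibition.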

SMILES | growth
CCN(Cc1ccc(Cl)nc1)/C(=C/[N+](=O)[O-])NC | 86.9% (inactive)
O=C(NC(=O)c1ccccc1Cl)Nc1ccc(OC(F)(F)F)cc1 | 106% (inactive)
CCOCn1c(-c2ccc(Cl)cc2)c(C#N)c(Br)c1C(F)(F)F | 30.1% (inactive)
N#CCNC(=O)c1cnccc1C(F)(F)F | 109% (inactive)
FC(F)(F)c1cc(Cl)cc(Nc2nc3cnc(OC4CCC4)cc3n2[C@@H]2CCNC2)c1 | 79.6% (inactive)
CN/C(=N\[N+](=O)[O-])NCc1cnc(Cl)s1 | 112% (inactive)
CC(C)=CC1C(C(=O)OCN2C(=O)C3=C(CCCC3)C2=O)C1(C)C (stereo not given) | 85.9% (inactive)
Clc1cc(Cl)cc(Nc2nc3cnc(NC4CCCC4)cc3n2C2CCNC2)c1 (stereo not given) | 7.86% (active)
C[C@@H]1C[C@@H]([C@H](O)CC2CC(=O)NC(=O)C2)C(=O)[C@@H](C)C1 | 31.4% (inactive)
CN(C)CCn1c(Nc2cc(Cl)cc(C(F)(F)F)c2)nc2cnc(NC3CCCC3)cc21 | 39.6% (inactive)
CC(COc1ccc(Oc2ccccc2)cc1)Oc1ccccn1 (stereo not given) | 50.7% (inactive)
CC[C@H]1CN2CCc3cc(OC)c(OC)cc3[C@@H]2C[C@@H]1C[C@H]1NCCc2cc(OC)c(OC)cc21 | 84.8% (inactive)
CC1(C)CNC(=NN=C(C=Cc2ccc(C(F)(F)F)cc2)C=Cc2ccc(C(F)(F)F)cc2)NC1 | 104% (inactive)
CC(F)c1ncnc(NCCc2ccc(OC(F)(F)F)cc2)c1Cl (stereo not given) | 11% (active)
N#Cc1nn(-c2c(Cl)cc(C(F)(F)F)cc2Cl)c(NCc2ccccn2)c1SC(F)F | 47.2% (inactive)
CN1CCN(C(=O)O[C@H]2c3nccnc3C(=O)N2c2ccc(Cl)cn2)CC1 | 72.7% (inactive)
CN/C(=N/CC1CCOC1)N[N+](=O)[O-] (stereo not given) | 90.9% (inactive)
Clc1ccc(C(OCCN2CCCCC2)c2ccccc2)cc1 (stereo not given) | 120% (inactive)
CNCCn1c(Nc2cc(Cl)cc(C(F)(F)F)c2)nc2cnc(NC3CC(F)(F)C3)cc21 | 22.2% (inactive)
CC[C@@H]1CCC[C@H](O[C@H]2CC[C@H](N(C)C)[C@@H](C)O2)[C@@H](C)C(=O)C2=C[C@@H]3[C@@H](C=C(C)[C@@H]4C[C@@H](O[C@@H]5O[C@@H](C)[C@H](OC)[C@@H](OC)[C@H]5OC)C[C@@H]34)[C@@H]2CC(=O)O1.CC[C@@H]1CCC[C@H](O[C@H]2CC[C@H](N(C)C)[C@@H](C)O2)[C@@H](C)C(=O)C2=C[C@@H]3[C@@H](C=C[C@@H]4C[C@@H](O[C@@H]5O[C@@H](C)[C@H](OC)[C@@H](OC)[C@H]5OC)C[C@@H]34)[C@@H]2CC(=O)O1 | 133% (inactive)

Same assay, conditions: 100 µM

SMILES | growth
CCN(Cc1ccc(Cl)nc1)/C(=C/[N+](=O)[O-])NC | 132% (inactive)
O=C(NC(=O)c1ccccc1Cl)Nc1ccc(OC(F)(F)F)cc1 | 112% (inactive)
CCOCn1c(-c2ccc(Cl)cc2)c(C#N)c(Br)c1C(F)(F)F | 6.93% (active)
N#CCNC(=O)c1cnccc1C(F)(F)F | 142% (inactive)
FC(F)(F)c1cc(Cl)cc(Nc2nc3cnc(OC4CCC4)cc3n2[C@@H]2CCNC2)c1 | 64% (inactive)
CN/C(=N\[N+](=O)[O-])NCc1cnc(Cl)s1 | 127% (inactive)
CC(C)=CC1C(C(=O)OCN2C(=O)C3=C(CCCC3)C2=O)C1(C)C (stereo not given) | 127% (inactive)
Clc1cc(Cl)cc(Nc2nc3cnc(NC4CCCC4)cc3n2C2CCNC2)c1 (stereo not given) | 6.79% (active)
C[C@@H]1C[C@@H]([C@H](O)CC2CC(=O)NC(=O)C2)C(=O)[C@@H](C)C1 | 3.56% (active)
CN(C)CCn1c(Nc2cc(Cl)cc(C(F)(F)F)c2)nc2cnc(NC3CCCC3)cc21 | 124% (inactive)
CC(COc1ccc(Oc2ccccc2)cc1)Oc1ccccn1 (stereo not given) | 46.3% (inactive)
CC[C@H]1CN2CCc3cc(OC)c(OC)cc3[C@@H]2C[C@@H]1C[C@H]1NCCc2cc(OC)c(OC)cc21 | 43.6% (inactive)
CC1(C)CNC(=NN=C(C=Cc2ccc(C(F)(F)F)cc2)C=Cc2ccc(C(F)(F)F)cc2)NC1 | 106% (inactive)
CC(F)c1ncnc(NCCc2ccc(OC(F)(F)F)cc2)c1Cl (stereo not given) | 10.1% (active)
N#Cc1nn(-c2c(Cl)cc(C(F)(F)F)cc2Cl)c(NCc2ccccn2)c1SC(F)F | 131% (inactive)
CN1CCN(C(=O)O[C@H]2c3nccnc3C(=O)N2c2ccc(Cl)cn2)CC1 | 88.8% (inactive)
CN/C(=N/CC1CCOC1)N[N+](=O)[O-] (stereo not given) | 125% (inactive)
Clc1ccc(C(OCCN2CCCCC2)c2ccccc2)cc1 (stereo not given) | 4.6% (active)
CNCCn1c(Nc2cc(Cl)cc(C(F)(F)F)c2)nc2cnc(NC3CC(F)(F)C3)cc21 | 6.62% (active)
CC[C@@H]1CCC[C@H](O[C@H]2CC[C@H](N(C)C)[C@@H](C)O2)[C@@H](C)C(=O)C2=C[C@@H]3[C@@H](C=C(C)[C@@H]4C[C@@H](O[C@@H]5O[C@@H](C)[C@H](OC)[C@@H](OC)[C@H]5OC)C[C@@H]34)[C@@H]2CC(=O)O1.CC[C@@H]1CCC[C@H](O[C@H]2CC[C@H](N(C)C)[C@@H](C)O2)[C@@H](C)C(=O)C2=C[C@@H]3[C@@H](C=C[C@@H]4C[C@@H](O[C@@H]5O[C@@H](C)[C@H](OC)[C@@H](OC)[C@H]5OC)C[C@@H]34)[C@@H]2CC(=O)O1 | 91.5% (inactive)
